Results published in PubChem BioAssay AID1508600 (Functional Genomics Laboratory (NCATS/FGL), 2020).
The whole screen tested about 53,000 sequences, of which about 3,700 (7%) were called active. The entries come from a sample that favours actives as a whole. A number with no mark means an inactive call.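 Rule for the calls: active = gene knockdowns whose robust z-score for IL-1 alpha signal is at least 2 or at most -2, so actives lie on both sides; inactive = the rest.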

Assay: Components of the Cytosolic LPS Sensing Pathway: Gene Identification via Genome-wide siRNA Screen;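 note: robust z of the log signal after scaling to non-targeting control siRNA wells of the plate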
Conditions: RAW264.7 macrophages, IL-1a HTRF, actives lie on both sides, screened at 100 nM (by protocol), cells primed 5 h with Pam3CSK4 first
Method in brief: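 Supernatant IL-1a by HTRF from RAW264.7 cells primed with Pam3CSK4 (5 hours) and transfected with LipidA (24 hour) after 48h siRNA knockdown at 100 nM; cell viability checked with CellTiter-Glo.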

Row | Sequence | z-score
1 | GGCCUUCCGCAUUUUAUCATT against Zfp729a | 2.43 (active)
2 | GGUGUGUUCAGGAGUUGAUTT against Col12a1 | 0.505
3 | GGAGCUAAAUGGCUCUGAUTT against Boc | 2.98 (active)
4 | CCACUUUUGUAAUGGAAGCTT against Mfsd6l | 1.89
5 | GGAGCACUUUAAGUUAUACTT against Rnf225 | 1.73
6 | GGAGGACCCUAUGUCUAAUTT against Adora1 | 4.6 (active)
7 | GCCUAAGCCCUUAAAGCGUTT against Lrrc41 | 0.643
8 | GGAGGAAGAAGAGAUACCUTT against Foxh1 | -0.96
9 | GCGGAGGAUAGAGCAAAUUTT against Upf3b | -0.0448
10 | GGGAAGCCUUACUUAUUGGTT against Vmn1r53 | 1.25
11 | GGUAAGUGGAGGUAUUCUUTT against Egln1 | 2.28 (active)
12 | GGGAAAACAGGUACGACUGTT against Odf1 | -0.743
13 | GGCCAUUCACGUUUUACUCTT against Ric8b | -1.02
14 | GCUUGAUGGUAAAAAGGUUTT against Atl1 | -1.18
15 | GCUCACUUGAUUCUGGUAATT against Ifnz | 0.416
16 | UUCUACUGGGCUUAACCAGTT against Olfr1032 | 1.86
17 | CCUACAGCCACCUAAUAGATT against Olfr1196 | -0.346
18 | GGCCUGAGUAUAAAGUUAGTT against Wbp2 | 1.6
19 | GGUUCUUAUCUCUAUUCAGTT against Olfr1270 | 0.432
20 | GCAGCCUUGUUUCAGUUCUTT against Fam43a | 0.765
21 | GGAACCUUCAGAGCGACUUTT against Trib3 | 0.224
22 | GCAUGGAACAAGGUUGCUCTT against Pa2g4 | 1.84

Row | Sequence | z-score
23 | GGAUAAUCAUUCUUGUCACTT against Ptgfr | -0.736
24 | CCUUACUCAAGAUCCUGCUTT against Olfr1243 | -0.23
25 | GCCCAUCACUUAUAGUGGGTT against Usf2 | -0.799
26 | GGCGGACAGAAAUUAUAGATT against Tnpo3 | 3.19 (active)
27 | GGGCAGACCUAAUAGCUUATT against Cycs | 0.707
28 | GGGCCAGCAAGGAAAGAAUTT against Pitx2 | -1.37
29 | GGACCAUGUGACAAAGCCUTT against Fam131b | 2.16 (active)
30 | GGGAUGACUUGGAGUCUCUTT against Csnk1d | -0.0473
31 | GGAACAAUGGGUUCAUUUUTT against Ifi203 | 0.136
32 | GACCCAGGCUCUGCUCUUUTT against Olfr1413 | 0.413
33 | GCUUGAUUAUUGUGUGUCCTT against Olfr786 | -1.53
34 | GGUAGAAGAGAGUAUCAACTT against Commd1 | 1.28
35 | GGAUGAAUAAGGACAGAUUTT against Phospho2 | 0.335
36 | GGACCAUGCUGGAUACUAUTT against Yrdc | 1.74
37 | GGAGAAGUUUAGUGAAGAATT against Rmdn2 | -2.48 (active)
38 | CCCUAAUAGGUCAAUAAAGTT against Vmn1r71 | -0.0066
39 | GGAGGAUCUUUCAAAGAGATT against Egfl8 | 0.763
40 | GGUUGUUUUGGAAUUGAUATT against Smu1 | -2.82 (active)
41 | GGUGUACUCUGUUCCCAUGTT against Psmb6 | -1.54
42 | GCAUGUGACCUCGUCUUGCTT against Apbb2 | -1.04
43 | GGCACAUACGCUAUGAAGCTT against Prl2c5 | -0.0959
44 | GCAGAAAGCAACACGCCCUTT against Pramel20 | 0.631

Row | Sequence | z-score
45 | CCAUGCCCACUGGAUAGAUTT against Nat14 | -1.21
46 | GGCCUUUGUAGUAUCCCAGTT against Nudt16 | -0.709
47 | CGGAGGUGGCUAUAAAAAUTT against Sik2 | 0.0967
48 | GGUUAAAAACAACUGAAAGTT against 9630028B13Rik | -1.04
49 | GCAUUUAGGUCUGAUAAAGTT against Gpr61 | 0.00391
50 | GUUUCAGUGCAGCCAUUACTT against Olfr518 | -0.747
51 | GGACAAUGAUUUUCUGAUUTT against Sv2b | 0.962
52 | GGAGACUAUCCUCAUUAUUTT against Smarca4 | 0.36
53 | CCAGAAACGAUGCAUUCAUTT against Olfr124 | 2 (active)
54 | GGGAGUGAAUGUUUCACAUTT against Tmem116 | -1.56
55 | GCCAUAUGAUAAUAUAGAGTT against Gbp6 | -0.574
56 | GGAGUAGAUGACAACACUATT against Defb19 | -0.401
57 | GCACUAGCUAAUAAUGCAATT against Oxsm | -1.54
58 | GGAGGAGCGUACUAUUUAATT against Slc12a2 | 3.34 (active)
59 | GGCAUAUCCUCCUUAUCCATT against Dazl | -2.2 (active)
60 | GCCUUAACCACAAUUAAAATT against Etfrf1 | -0.578
61 | GGUUUCGAGAAAACAACAATT against Miip | 0.566
62 | GGAUAUAACCAUCCUCUGUTT against Zscan29 | 0.578
63 | GCUCGUUUGUGUAUAAGGATT against 4930503L19Rik | 0.276
64 | GGAUCUCAUACAGAAUCCGTT against Haus4 | 0.216
65 | GGUUACCUCCACCAGAUCATT against Avpi1 | -0.326
66 | GCUGUUCCACAUUGAAGUGTT against Pcdh18 | 2.84 (active)

Row | Sequence | z-score
67 | GGUUGGAGUUAUAGAUUUUTT against Rufy3 | 1.42
68 | GCACGUGAACACAAACCCGTT against Nup50 | -1.13
69 | GGAUUUUGGCCAAAUUGGUTT against Slc25a30 | -2.08 (active)
70 | CCCAGGUGUAUUUUACAUATT against D10Wsu102e | -0.00657
71 | GGACUACAUGCUCACGUUATT against Ccm2 | 2.07 (active)
72 | CCAAAUCCGGGAAAAAGAGTT against Armcx5 | -0.459
73 | GGAAAUUGGAGAUUUUUCCTT against Ccdc54 | -1.02
74 | GGAUCCAGAUACUCCCAAGTT against Camp | -1.08
75 | GGAACAACUCCUGUUCCCATT against Obscn | 1.85
76 | GGGCCCAGGCUAAAAUAAATT against Cfap100 | 0.367
77 | GGGCUCCUGAGCCUCUUAATT against Sprr1a | 2.29 (active)
78 | CCCACAGUACAUUCUAAAATT against Arsb | 0.776
79 | CGUGAACGUAGAGUUUUCUTT against Fcrl5 | 3.59 (active)
80 | CCACUCAAGAUCGAUACCUTT against Fgd1 | 0.167
81 | GGGAGAUGAGUUUUCUGAUTT against Cyp2c70 | 1.15
82 | GGAGUACGACUACUACGGUTT against Sfrp5 | 0.83
83 | CCAUGUUCAGAAGAGAAUATT against Igsf11 | -1.69
84 | GGUGGUACGCAGACUAAAUTT against Ulk1 | 2.94 (active)
85 | GGAGACAUUGCUAUAUAUGTT against Hmgcs1 | -0.207
86 | GCCAUGUUCCCAUUUAACUTT against A730018C14Rik | 1.34
87 | CCAACACUGAGCUCAGAAGTT against Igfbp2 | -1.34
88 | GCAGUUACUUAUCAUCUGGTT against Inca1 | 0.00859

Row | Sequence | z-score
89 | GGUGUGCAUCAAGCGACUGTT against Cacng6 | 2.1 (active)
90 | GGCAGCAGAGAAGAAAGCCTT against Pld3 | -3.16 (active)
91 | GGUCCAGAUAGACAUCCUGTT against Ralb | 0.169
92 | GGUCGCUGGAGACCUUAGUTT against Hjurp | -1.88
93 | GGAAGGAUUGCCUUUAGGATT against Rbm12b2 | 0.29
94 | GGAUUUAAAUCACCUGUAATT against Tdpoz1 | -0.864
95 | GUUACCUCGUGGAAAGCAUTT against Vmn1r43 | -0.345
96 | GGGAAAAGAGAGUGGUGUATT against Rab27a | -0.26
97 | GGACCAGAGUAACUUGAAUTT against Zfp128 | -0.66
98 | CCUGUAAUGAGUAUGACAUTT against Commd10 | 0.397
99 | GGCCCAUUUUGGUGUGCAUTT against Hyal3 | -2 (active)
100 | GUCUGAGCGACUGUCUCCATT against Mef2b | -2.17 (active)
101 | GGUCUUCUUCUUCAAAGCUTT against Mrpl46 | -1.27
102 | GGCAGUUUUUGGACUGUCCTT against Olfr556 | -0.21
103 | GCUUCCUUCUGCUAGAUGGTT against Oxct2a | -0.409
104 | GCUGGUAACAGAAUUUCUUTT against Aox2 | 0.515
105 | GGAGAUUGAGAACACAAGCTT against Hipk2 | 2.37 (active)
106 | GGAGAACAAGAUCUUACAGTT against Cby2 | -0.703
107 | GGGACCUUUUCAGGACCUUTT against Ucp2 | -0.954
